Bioassay records deposited in PubChem BioAssay by several laboratories.
Platelet DG rel: modulates dense granule release in human platelets; AID 1663; inhibition, %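 (compounds screened at 7.5 µM in platelet-rich plasma)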; human platelet-rich plasma, SFLLRN dense granule ATP release, luminescence; 0.22% of 300,000 active;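 active = mean replicate score, as percent of positive control, at or above 50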
C8 TRAIL sens: sensitizes caspase-8 expressing cells to TRAIL | 1% of 360,000 active | NB7+C8 cells + TRAIL, ATPlite viability luminescence | inhibition (viability loss, TRAIL sensitization), % at 10 µM;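 active = compounds causing at least 50% loss of cell viability in the single-dose screen, relative to plate controls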
PPC-1+TRAIL kill: kills PPC-1 cancer cells in the presence of TRAIL. AID 1443. 0.41% of 220,000 active. cell killing (% activity), % at 4 µM or 5 µM. PPC-1 cells + TRAIL, ATPLite viability luminescence;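 active = cell killing above 50% in the first pass at 4 µM, then a duplicate retest at 5 µM averaging 50% or more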;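 also: plate controls were cells with TRAIL plus DMSO for no effect and medium-only wells lacking cells for full effect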
TROY signal inh: inhibitors of TROY-dependent NF-kB signaling | AID 1347056 | Q293 LMP1-TROYcd NF-kB luciferase reporter, 4 h | inhibition, % at 10 µM | 0.98% of 360,000 active;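 active = compounds whose plate-normalised and pattern-corrected inhibition of the luciferase reporter signal at the single screening dose is 50% or more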
HSP90 refold inh: inhibitors of HSP90 luciferase refolding in rabbit reticulocyte lysate | inhibition, % at 5.6 µM | luciferase refolding luminescence, 3 h | 0.91% of 290,000 active;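 active = inhibition above the screen-wide mean plus 3 SD, computed separately per campaign, cut at about 16% in these data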;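 also: 0% = DMSO wells and 100% = 60 µM geldanamycin wells; inhibitors lower the luminescence because luciferase stays unfolded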
TWEAK-Fn14 inh: inhibitors of TWEAK-Fn14 interaction signaling; TWEAK-stimulated Fn14 reporter cells, luciferase luminescence, 8 h; inhibition, % at 10 µM; AID 1159606; 2% of 360,000 active; in the data active = inhibition above about 50%
HSP90 confirm: confirmation of HSP90 inhibitors; shares compounds with HSP90 refold inh; rabbit reticulocyte lysate, luciferase refolding luminescence, 3 h; inhibition, % at 5.9 µM; 64% of 2,300 active; in the data active = inhibition above about 18%;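 also: 0% = vehicle wells and 100% = reference inhibitor wells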
FLuc counter: counter-screen for HSP90 inhibitors: inhibitors of firefly luciferase; shares compounds with HSP90 refold inh; purified native firefly luciferase, luminescence; inhibition, % at 5.9 µM; 48% of 2,300 active; AID 1847;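 active = inhibition above the mean inhibition of all tested sample wells plus 3 SD, cut at about 10% in these data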;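 also: 0% = DMSO with luciferase and 100% = wells lacking luciferase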
Target sequence (P08659 whole entry, looked up): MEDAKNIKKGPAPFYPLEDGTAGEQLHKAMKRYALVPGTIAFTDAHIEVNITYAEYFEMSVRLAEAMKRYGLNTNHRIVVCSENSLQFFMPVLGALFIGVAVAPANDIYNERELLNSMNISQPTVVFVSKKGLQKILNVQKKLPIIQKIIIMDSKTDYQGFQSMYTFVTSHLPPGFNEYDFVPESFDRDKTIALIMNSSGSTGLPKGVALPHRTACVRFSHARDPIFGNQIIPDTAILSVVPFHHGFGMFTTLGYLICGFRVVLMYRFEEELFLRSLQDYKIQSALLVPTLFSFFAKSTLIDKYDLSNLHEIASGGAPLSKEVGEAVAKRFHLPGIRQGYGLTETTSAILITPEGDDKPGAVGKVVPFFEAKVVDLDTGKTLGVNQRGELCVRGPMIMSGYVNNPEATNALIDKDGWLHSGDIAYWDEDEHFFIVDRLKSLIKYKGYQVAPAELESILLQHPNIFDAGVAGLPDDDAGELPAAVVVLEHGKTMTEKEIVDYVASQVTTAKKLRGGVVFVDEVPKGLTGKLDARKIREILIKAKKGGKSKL
* marks the source's active call; other numbers are inactive results; . = not tested or not shown. Compounds with a hit are over-represented: about 3.5% of the library has one in this group of screens.

SMILES	Platelet DG rel	C8 TRAIL sens	PPC-1+TRAIL kill	TROY signal inh	HSP90 refold inh	TWEAK-Fn14 inh	HSP90 confirm	FLuc counter
CCNC(=S)N/N=C/c1ccc(C(=O)O)cc1	20	-1	12	-11	-1	5	.	.
Cc1nc(NC(=O)c2ccccc2)sc1-c1csc(NCc2ccccc2)n1	-5	1	7	-37	60*	43	24*	-14
O=C(O)c1ccc(N/N=C/c2ccc(C(F)(F)F)cc2)cc1	2	9	14	29	77*	90*	86*	81*
CN(C)C1=NC(=O)/C(=C\c2ccccc2)S1	1	0	27	-26	38*	-6	-11	-15
O=C(Nc1ccc(S(=O)(=O)NCCc2ccccc2)cc1)c1ccco1	15	-3	-3	9	26*	16	-7	-9
CCc1ccc2oc(-c3ccc(OC)cc3)cc(=Nc3cccc(C(=O)O)c3)c2c1	6	17	49	65*	24*	85*	10	3
COC(=O)c1ccc(CSc2nc3ccccc3[nH]2)o1	1	3	13	-5	0	-4	.	.
CSCc1ccc(C(=O)OCC(=O)NC2CCCC2)o1	.	5	.	-4	.	8	.	.
CC(CCCC(C)(C)O)NC(=O)c1cc(COc2ccc3ncccc3c2)on1 (stereo not drawn)	3	14	10	17	4	23	.	.
Nn1c(SCC(=O)NCC2CCCO2)nnc1-c1ccc(OC(F)F)cc1 (stereo not drawn)	-5	1	.	-14	.	-2	.	.
N#Cc1cc2c(nc1SCC(=O)N1CCOCC1)CCCCC2	4	19	4	81*	54*	95*	1	-5
O=C(Nc1cccc(C(=O)O)c1)Nc1ccc2c(c1)OCO2	11	49	.	-30	86*	6	96*	91*
Cn1cccc1/C=N/N1CCN(Cc2ccccc2Cl)CC1	-3	-7	3	-16	2	3	.	.
O=[N+]([O-])c1ccc(NC2CCCC2)cc1	-4	5	24	-23	20*	-2	-7	-12
CC1Oc2ccccc2C=C1/C=N/Nc1ccc(C(=O)O)cc1 (stereo not drawn)	3	-28	-15	-10	34*	61*	41*	25*
CCCC(=O)N(Cc1cc(=O)[nH]c2ccccc12)c1cccc(C)c1	-5	8	.	13	-2	7	.	.
COc1ccccc1C#Cc1ccc2c(=O)c3ccccc3n(C)c2c1	-6	14	.	-9	24*	45	6	-11
C=CCN1C(=O)/C(=C\C(C)=C\c2ccccc2)SC1=S	1	12	.	7	-5	-10	.	.
CC(NC(=O)CNC(=O)C1CCCCC1)c1ccc(S(N)(=O)=O)cc1 (stereo not drawn)	-32	-2	.	-3	32*	7	-1	0
Cc1ccc(C(=O)NCCNS(C)(=O)=O)cc1	-13	7	17	6	0	2	.	.
CC(C)CCn1cnc2c(oc3nc4c(cc32)CCCC4)c1=O	6	28	10	55*	19*	76*	51*	35*
Cc1ccc(S(=O)(=O)N2C[C@H]3N(C(=O)OC(C)C)N(C(=O)OC(C)C)C[C@H](OC(=O)NC4CCCC4)[C@@]3(O)C2)cc1	.	9	.	-4	.	30	.	.
O=C(/C=C/c1ccco1)N1CCc2ccccc21	46	50	36	-37	24*	45	41*	25*
CC(=O)Nc1cccc(-c2cc(NC=O)c3ncc(-c4cccc(C(C)=O)c4)n3c2)c1	.	21	.	3	.	32	.	.
COc1cccc(NC(=O)c2cc(-c3ccccn3)nc3ccccc23)c1	.	-5	.	-10	.	7	.	.
SMILES	Platelet DG rel	C8 TRAIL sens	PPC-1+TRAIL kill	TROY signal inh	HSP90 refold inh	TWEAK-Fn14 inh	HSP90 confirm	FLuc counter
OC(c1cccc(Cl)c1)c1ncc(-c2ccc(Oc3ccccc3)cc2)[nH]1 (stereo not drawn)	.	0	.	6	.	-2	.	.
CN(C)c1ccc(/C=c2\sc3n(c2=O)CCCN=3)cc1	10	62*	29	14	18*	29	65*	52*
COc1ccc(NC(=O)c2cc(-c3cc(C)cc(F)c3)n[nH]2)cc1OC	.	5	.	-6	.	-19	.	.
COC(=O)CN1C(=O)N(c2ccccc2)C(N(O)C(=O)Nc2ccccc2)C1(C)C (stereo not drawn)	0	-23	20	-27	4	0	.	.
CCOc1ccc(Oc2nc(N(CC)CC)nc(N3CCOCC3)n2)nn1	3	6	8	0	17*	-7	-7	-10
CN(CC(=O)Nc1cc(Cl)cc(Cl)c1)Cc1cccs1	20	18	.	-10	0	-25	.	.
CCN(CC)CCN(Cc1cc2cc3c(cc2[nH]c1=O)OCO3)C(=S)NC	9	-12	.	-9	29*	-10	-1	-4
Cc1ccc(OCC(=O)N2CCN(c3nnc(-c4ccccc4)c4ccccc34)CC2)cc1	2	29	-14	42	6	-2	.	.
Fc1ccc(-n2nnc(-c3cnc4ccccc4c3)n2)cc1	6	61*	43	73*	19*	94*	81*	77*
NNC(=S)NC1CC2CC1C1C=CCC21 (stereo not drawn)	-2	-9	23	70*	25*	77*	-4	-10
Oc1cccc(C=Nc2cccc3ccccc23)c1O	-3	29	.	61*	23*	101*	3	-4
Cc1ccc(C(=O)Nc2cccc(NC(=O)c3cccnc3)c2)cc1	3	-28	.	2	38*	15	0	-7
CCOC(=O)N1CCN(C(=O)CN(c2ccc(Oc3ccccc3)cc2)S(C)(=O)=O)CC1	6	7	-11	5	-2	4	.	.
CCCc1cc(=O)oc2cc(OCc3ccc(C(=O)O)cc3)ccc12	4	-6	.	-20	22*	-9	16	-22
Cc1cc(NC(=O)CN2C(=O)NC3(CCC(C)CC3)C2=O)no1 (stereo not drawn)	7	-3	6	-7	12	-14	.	.
